# Records with an inconclusive call do not appear. Entries that show only a call come without a potency. Activity calls are given as the source filed them. Unless noted, calls follow the shape of the full dose curve.
# Experiments:
# [1] = qHTS assay to identify small molecule agonists of the sonic hedgehog signaling (Shh) pathway (AID 1259368);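 also: NIH/3T3-derived 3T3Gli1-Luc cells carrying a stable Gli1-driven firefly luciferase reporter; series mostly up to about 92 µM; nearly all actives have a fitted effect of over 15% in size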
# Outline: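 Luminescence was read after 30 min at room temperature with luciferase reagent. Before that, 3T3Gli1-Luc cells (NIH/3T3 clone, stable Gli1-Luc reporter; 2,000/well) were exposed to compounds for 24 hr at 37C, 5% CO2, compounds being added 4 hr post-plating.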
# [2] = qHTS assay to identify small molecule antagonists of the sonic hedgehog signaling (Shh) pathway (AID 1259369); also: nearly all actives have a fitted effect of over 45% in size; also: potency is read from the fitted curve at half-maximal effect
# Outline: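 Antagonist mode: compound added to 3T3 Gli1-Luc cells followed by conditioned-medium stimulation, 24 h at 37 C, 5% CO2. Inhibition taken as loss of Gli1-driven luciferase luminescence.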
# [3] = qHTS assay to identify small molecule agonists of the androgen receptor (AR) signaling pathway in the presence of an antagonist - cell viability counter screen (AID 1259379; active = well fitted curve in the direction sought with a large enough effect in the repeat runs; an effect the other way counts as inactive or inconclusive;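 also: MDA-kb2 human breast cancer cells carrying an MMTV luciferase reporter; series mostly up to about 92 µM; nearly all actives have a fitted effect of over 25% in size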)
# Outline: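 Cytotoxicity counter-screen run in the same wells as the nilutamide-challenged (3.0 µM final) AR agonist assay in MDA-kb2 cells. Compounds tested at 15 concentrations for 16 h, 37 °C without CO2; CellTiter-Fluor fluorescence read.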
# [4] = qHTS assay to identify small molecule agonists of the estrogen receptor beta (ER-beta) signaling pathway - cell viability counter screen (AID 1259380; active = well fitted curve in the direction sought with a large enough effect in the repeat runs; an effect the other way counts as inactive or inconclusive; also: nearly all actives have a fitted effect of over 30% in size; also: potency is read from the fitted curve at half-maximal effect)
# Outline: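 Cell viability counter screen: CellTiter-Glo luminescence (30 min, room temperature) measured in the same wells as the beta-lactamase readout, after 16 hr compound exposure at 37C of ER-beta-bla HEK293T cells in 2% charcoal-stripped FBS medium.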
# [5] = qHTS assay to identify small molecule antagonists of the estrogen receptor beta (ER-beta) signaling pathway - cell viability counter screen (AID 1259382; active = well fitted curve in the direction sought with a large enough effect in the repeat runs; an effect the other way counts as inactive or inconclusive; also: series mostly up to about 92 µM; nearly all actives have a fitted effect of over 55% in size)
# Outline: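 Cytotoxicity was measured in the same wells by CellTiter-Glo luminescence after 30 min at room temperature. Cells were ER-beta-bla HEK293T in charcoal-stripped serum, given compound together with 1 nM E2 and incubated 16 h at 37C.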
# [6] = biological target: Estrogen receptor (Homo sapiens) (UniProt P03372); assay: qHTS assay to identify small molecule agonists of the estrogen receptor alpha (ER-alpha) signaling pathway in the presence of an antagonist (AID 1259383); also: top concentration of the series differs between compounds; nearly all actives have a fitted effect of over 15% in size
# Chain of Estrogen receptor (Homo sapiens) (P03372 whole entry, looked up): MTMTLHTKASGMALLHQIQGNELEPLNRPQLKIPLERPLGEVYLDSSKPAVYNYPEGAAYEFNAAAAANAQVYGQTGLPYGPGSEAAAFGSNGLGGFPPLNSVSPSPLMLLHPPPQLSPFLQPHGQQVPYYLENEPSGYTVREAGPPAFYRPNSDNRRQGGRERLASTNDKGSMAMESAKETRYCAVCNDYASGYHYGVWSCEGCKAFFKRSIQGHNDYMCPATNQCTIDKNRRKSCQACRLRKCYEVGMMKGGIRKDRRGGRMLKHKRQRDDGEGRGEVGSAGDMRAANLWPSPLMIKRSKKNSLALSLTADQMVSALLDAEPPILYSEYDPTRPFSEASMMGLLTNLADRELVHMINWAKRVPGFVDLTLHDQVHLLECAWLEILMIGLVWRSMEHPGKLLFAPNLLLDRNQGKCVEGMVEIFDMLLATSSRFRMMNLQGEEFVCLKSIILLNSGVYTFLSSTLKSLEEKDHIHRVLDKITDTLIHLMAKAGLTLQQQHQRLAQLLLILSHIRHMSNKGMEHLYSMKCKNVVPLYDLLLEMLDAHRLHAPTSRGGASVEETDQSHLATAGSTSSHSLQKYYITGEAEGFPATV
# Outline: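 Agonist-mode confirmation run in the presence of 10.0nM (final) ICI-182,780 antagonist. The reporter was ERE-driven luciferase in VM7Luc4E2 cells, grown in charcoal-stripped serum. Cells were exposed to 15-concentration compound series for 22hr, then ONE-Glo luminescence was read.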
# [7] = qHTS assay to identify small molecule agonists or antagonists of the thyroid stimulating hormone receptor (TSHR) signaling pathway - wild type cell line counter screen (AID 1259384)
# Outline: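 Wild-type Hek293 cells, 800/well, 18 h at 37C, then compound with Ro20-1724 for 30 min RT. cAMP by HTRF (cAMP-d2/anti-cAMP cryptate), 1 h RT, fluorescence read. 15 concentrations, triplicates.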
# [8] = biological target: Thyrotropin receptor (Homo sapiens) (UniProt P16473); assay: qHTS assay to identify small molecule antagonists of the thyroid stimulating hormone receptor (TSHR) signaling pathway (AID 1259385); also: nearly all actives have a fitted effect of over 20% in size
# Chain of Thyrotropin receptor (Homo sapiens) (P16473 whole entry, looked up): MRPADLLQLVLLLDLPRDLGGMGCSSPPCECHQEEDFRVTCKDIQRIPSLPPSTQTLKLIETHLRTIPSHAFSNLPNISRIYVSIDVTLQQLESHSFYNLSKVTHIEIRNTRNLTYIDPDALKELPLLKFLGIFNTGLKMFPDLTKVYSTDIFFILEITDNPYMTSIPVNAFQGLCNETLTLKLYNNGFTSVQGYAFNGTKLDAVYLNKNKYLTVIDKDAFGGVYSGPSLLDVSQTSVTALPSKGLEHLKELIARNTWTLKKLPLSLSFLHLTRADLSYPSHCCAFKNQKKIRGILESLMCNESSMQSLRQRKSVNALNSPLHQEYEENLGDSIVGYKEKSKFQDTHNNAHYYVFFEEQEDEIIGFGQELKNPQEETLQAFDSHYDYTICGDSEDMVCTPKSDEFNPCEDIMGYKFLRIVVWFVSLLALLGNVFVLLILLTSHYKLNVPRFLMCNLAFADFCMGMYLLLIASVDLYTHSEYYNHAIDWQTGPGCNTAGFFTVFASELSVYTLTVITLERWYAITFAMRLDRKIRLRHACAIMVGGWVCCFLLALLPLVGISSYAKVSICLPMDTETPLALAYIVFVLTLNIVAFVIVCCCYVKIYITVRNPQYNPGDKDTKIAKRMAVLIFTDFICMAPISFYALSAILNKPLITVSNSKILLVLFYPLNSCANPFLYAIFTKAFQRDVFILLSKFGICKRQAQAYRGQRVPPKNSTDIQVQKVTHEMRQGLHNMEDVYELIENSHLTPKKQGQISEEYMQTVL
# Outline: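 TSHR-HEK293 cells (800/well) plated 18 h, then compounds with Ro20-1724 and TSH at 1.5 ng/mL final, 30 min at room temperature. cAMP quantified by HTRF (cAMP-d2/anti-cAMP-cryptate, 1 h); 15 concentrations in triplicate.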
# [9] = qHTS assay to identify small molecule agonists of the estrogen receptor alpha (ER-alpha) signaling pathway in the presence of an antagonist - cell viability counter screen (AID 1259386; active = well fitted curve in the direction sought with a large enough effect in the repeat runs; an effect the other way counts as inactive or inconclusive; also: nearly all actives have a fitted effect of over 30% in size; also: potency is read from the fitted curve at half-maximal effect)
# Outline: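 Compounds tested at 15 concentrations for 22 h at 37C alongside 10.0nM (final) ICI-182,780 antagonist, in VM7Luc4E2 cells grown in phenol red-free, charcoal-stripped medium. Viability read by CellTiter-Fluor fluorescence after 1 h reagent incubation.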
# [10] = biological target: Progesterone receptor (Homo sapiens) (UniProt P06401); assay: qHTS assay to identify small molecule agonists of the progesterone receptor (PR) signaling pathway (AID 1346784); also: nearly all actives have a fitted effect of over 30% in size
# Chain of Progesterone receptor (Homo sapiens) (P06401 whole entry, looked up): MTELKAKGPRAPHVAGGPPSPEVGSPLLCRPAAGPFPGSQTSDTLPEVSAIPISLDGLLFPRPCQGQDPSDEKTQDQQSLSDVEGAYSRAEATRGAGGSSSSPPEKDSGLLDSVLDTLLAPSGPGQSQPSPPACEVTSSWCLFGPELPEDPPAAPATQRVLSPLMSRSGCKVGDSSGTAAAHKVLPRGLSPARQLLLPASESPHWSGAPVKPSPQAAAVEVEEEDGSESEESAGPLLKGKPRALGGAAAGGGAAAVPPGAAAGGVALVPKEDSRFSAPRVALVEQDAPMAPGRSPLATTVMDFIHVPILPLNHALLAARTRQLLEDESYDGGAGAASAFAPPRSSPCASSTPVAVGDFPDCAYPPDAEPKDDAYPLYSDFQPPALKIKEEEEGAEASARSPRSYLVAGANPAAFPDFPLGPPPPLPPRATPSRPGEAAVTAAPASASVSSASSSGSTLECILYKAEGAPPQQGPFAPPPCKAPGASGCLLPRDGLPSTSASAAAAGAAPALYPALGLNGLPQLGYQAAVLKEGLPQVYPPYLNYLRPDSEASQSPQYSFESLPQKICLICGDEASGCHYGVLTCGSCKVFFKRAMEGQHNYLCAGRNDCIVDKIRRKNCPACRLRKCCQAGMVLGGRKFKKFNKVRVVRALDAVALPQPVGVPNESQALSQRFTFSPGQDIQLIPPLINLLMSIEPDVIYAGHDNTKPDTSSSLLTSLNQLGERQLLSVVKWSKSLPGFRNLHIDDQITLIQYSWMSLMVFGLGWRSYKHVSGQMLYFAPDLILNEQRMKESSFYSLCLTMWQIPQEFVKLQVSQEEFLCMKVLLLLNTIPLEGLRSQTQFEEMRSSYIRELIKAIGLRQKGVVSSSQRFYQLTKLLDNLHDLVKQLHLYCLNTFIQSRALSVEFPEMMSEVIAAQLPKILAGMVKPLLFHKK
# Outline: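 Seed PR-UAS-bla HEK 293T cells (2% charcoal-stripped FBS), incubate 6 hr at 37C; add compounds in DMSO, 16 hr at 37C; add LiveBLAzer B/G substrate, 2 hr RT; read fluorescence intensity.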
# [11] = qHTS assay to identify small molecule antagonists of the progesterone receptor (PR) signaling pathway - cell viability counter screen (AID 1346798; active = well fitted curve in the direction sought with a large enough effect in the repeat runs; an effect the other way counts as inactive or inconclusive; also: series mostly up to about 92 µM; nearly all actives have a fitted effect of over 50% in size)
# Outline: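 Measures cytotoxicity in parallel with the PR antagonist reporter read: HEK293T PR-UAS-bla cells get compound and R5020 for 16 hr, and remaining viable cells are quantified by CellTiter-Glo luminescence.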
# [12] = qHTS assay to identify small molecule agonists of the progesterone receptor (PR) signaling pathway - cell viability counter screen (AID 1346799); also: nearly all actives have a fitted effect of over 45% in size; also: potency is read from the fitted curve at half-maximal effect
# Outline: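 Using the same plates as the PR reporter screen, HEK293T PR-UAS-bla cells received compounds for 16 hr at 37C and were then lysed with CellTiter-Glo; luminescence was read 30 min later at room temperature.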
# [13] = qHTS assay to identify small molecule antagonists of the TGF-beta/Smad signaling pathway - cell viability counter screen (AID 1346824; active = well fitted curve in the direction sought with a large enough effect in the repeat runs; an effect the other way counts as inactive or inconclusive; also: nearly all actives have a fitted effect of over 50% in size)
# Outline: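 SBE-bla HEK 293T cells, incubated overnight, then compound plus 0.25 ng/mL TGF-beta1 (stock added) for 5 hr at 37 C. Viability was read in the same wells by CellTiter-Glo luminescence after 30 min at room temperature.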
# [14] = qHTS assay to identify small molecule agonists of the TGF-beta/Smad signaling pathway - cell viability counter screen (AID 1346829; active = well fitted curve in the direction sought with a large enough effect in the repeat runs; an effect the other way counts as inactive or inconclusive; also: top concentration of the series differs between compounds; nearly all actives have a fitted effect of over 45% in size)
# Outline: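 Cytotoxicity counter screen: CellTiter-Glo luminescence (30 min, room temperature) measured in the SBE-bla HEK 293T reporter wells after 5 hr compound treatment at 37 C and the 2 hr substrate step.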
# [15] = qHTS assay to identify small molecule agonists of the TGF-beta/Smad signaling pathway (AID 1346859; active = well fitted activation curve with a large enough effect in the signal ratio in the repeat runs, not every such curve was filed as active; the % refers to the signal ratio; also: series mostly up to about 77 µM)
# Outline: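 Beta-lactamase reporter activity downstream of Smad binding elements was measured in stably transfected HEK 293T cells; compounds were incubated for 5 hr, substrate for 2 hr at room temperature.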
# [16] = biological target: Thyrotropin-releasing hormone receptor (Homo sapiens) (UniProt P34981); assay: qHTS assay to identify small molecule antagonists of the thyrotropin-releasing hormone receptor (TRHR) signaling pathway (AID 1346877; active = well fitted inhibition curve with a large enough effect in the repeat runs, not every such curve was filed as active; also: series mostly up to about 51 µM)
# Chain of Thyrotropin-releasing hormone receptor (Homo sapiens) (P34981 whole entry, looked up): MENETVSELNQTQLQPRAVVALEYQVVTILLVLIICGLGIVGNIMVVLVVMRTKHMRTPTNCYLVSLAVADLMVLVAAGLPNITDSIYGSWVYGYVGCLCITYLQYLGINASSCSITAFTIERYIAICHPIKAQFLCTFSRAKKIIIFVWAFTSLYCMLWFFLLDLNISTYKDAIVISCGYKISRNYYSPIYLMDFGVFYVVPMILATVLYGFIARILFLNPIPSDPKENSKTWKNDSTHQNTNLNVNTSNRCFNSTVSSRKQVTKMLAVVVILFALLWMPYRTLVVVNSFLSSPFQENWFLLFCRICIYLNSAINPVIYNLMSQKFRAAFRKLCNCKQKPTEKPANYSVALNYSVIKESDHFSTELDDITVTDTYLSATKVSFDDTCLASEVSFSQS
# Outline: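 Antagonist mode: after a 5 min room-temperature compound exposure, cells were stimulated with 1 nM (final) TRH. Dye-loaded TRHR-HEK293 cells were used, and calcium-dependent fluorescence was followed for 3 min, with 15-point titrations run in triplicate.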
# [17] = biological target: Androgen receptor (Homo sapiens) (UniProt P10275); assay: qHTS assay to identify small molecule agonists of the androgen receptor (AR) signaling pathway in the presence of an antagonist (AID 1259381); also: nearly all actives have a fitted effect of over 15% in size
# Chain of Androgen receptor (Homo sapiens) (P10275 whole entry, looked up): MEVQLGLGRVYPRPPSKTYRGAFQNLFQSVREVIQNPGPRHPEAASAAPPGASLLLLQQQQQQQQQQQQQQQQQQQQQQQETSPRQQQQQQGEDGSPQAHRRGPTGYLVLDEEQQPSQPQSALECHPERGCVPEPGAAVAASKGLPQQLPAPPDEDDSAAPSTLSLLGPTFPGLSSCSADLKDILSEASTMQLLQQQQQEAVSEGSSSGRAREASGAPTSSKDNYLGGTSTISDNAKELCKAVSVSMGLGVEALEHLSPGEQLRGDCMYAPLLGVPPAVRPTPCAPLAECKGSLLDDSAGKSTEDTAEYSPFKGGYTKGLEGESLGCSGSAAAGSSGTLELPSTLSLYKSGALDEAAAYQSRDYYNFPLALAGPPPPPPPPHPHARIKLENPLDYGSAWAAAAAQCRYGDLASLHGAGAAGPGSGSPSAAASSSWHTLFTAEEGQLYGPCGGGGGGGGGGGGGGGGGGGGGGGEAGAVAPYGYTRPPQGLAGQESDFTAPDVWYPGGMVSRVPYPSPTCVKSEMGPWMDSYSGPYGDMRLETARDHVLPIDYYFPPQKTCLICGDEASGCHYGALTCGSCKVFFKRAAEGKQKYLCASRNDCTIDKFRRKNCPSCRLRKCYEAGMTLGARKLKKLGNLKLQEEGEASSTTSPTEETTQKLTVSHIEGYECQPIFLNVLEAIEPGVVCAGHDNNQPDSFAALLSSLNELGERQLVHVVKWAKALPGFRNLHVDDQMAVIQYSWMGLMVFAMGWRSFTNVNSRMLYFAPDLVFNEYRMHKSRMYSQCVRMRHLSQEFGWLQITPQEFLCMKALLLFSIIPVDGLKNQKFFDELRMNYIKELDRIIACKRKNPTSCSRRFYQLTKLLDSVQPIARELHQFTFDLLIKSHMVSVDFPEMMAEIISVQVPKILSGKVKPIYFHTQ
# Outline: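 Agonist-mode confirmation run against 3.0 uM final nilutamide: compounds titrated at 15 concentrations onto MDA-kb2 MMTV-luciferase reporter cells. Luminescence measured with ONE-Glo following 16 hr incubation, 37C, 0% CO2.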
# [18] = biological target: Progesterone receptor (Homo sapiens) (UniProt P06401); assay: qHTS assay to identify small molecule antagonists of the progesterone receptor (PR) signaling pathway (AID 1346795; active = well fitted inhibition curve with a large enough effect in the signal ratio in the repeat runs, not every such curve was filed as active; the % refers to the signal ratio; also: potency is read from the fitted curve at half-maximal effect)
# Outline: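 Screening used a GripTite HEK293T line with PR-responsive UAS-beta-lactamase. Cells were challenged with compound in the presence of 1 nM R5020 final for 16 hr at 37C; B/G FRET substrate, 2 hr room temperature, fluorescence.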
# [19] = biological target: Estrogen receptor beta (Homo sapiens) (UniProt Q92731); assay: qHTS assay to identify small molecule agonists of the estrogen receptor beta (ER-beta) signaling pathway (AID 1259377; active = well fitted activation curve with a large enough effect in the signal ratio in the repeat runs, not every such curve was filed as active; the % refers to the signal ratio)
# Chain of Estrogen receptor beta (Homo sapiens) (Q92731 whole entry, looked up): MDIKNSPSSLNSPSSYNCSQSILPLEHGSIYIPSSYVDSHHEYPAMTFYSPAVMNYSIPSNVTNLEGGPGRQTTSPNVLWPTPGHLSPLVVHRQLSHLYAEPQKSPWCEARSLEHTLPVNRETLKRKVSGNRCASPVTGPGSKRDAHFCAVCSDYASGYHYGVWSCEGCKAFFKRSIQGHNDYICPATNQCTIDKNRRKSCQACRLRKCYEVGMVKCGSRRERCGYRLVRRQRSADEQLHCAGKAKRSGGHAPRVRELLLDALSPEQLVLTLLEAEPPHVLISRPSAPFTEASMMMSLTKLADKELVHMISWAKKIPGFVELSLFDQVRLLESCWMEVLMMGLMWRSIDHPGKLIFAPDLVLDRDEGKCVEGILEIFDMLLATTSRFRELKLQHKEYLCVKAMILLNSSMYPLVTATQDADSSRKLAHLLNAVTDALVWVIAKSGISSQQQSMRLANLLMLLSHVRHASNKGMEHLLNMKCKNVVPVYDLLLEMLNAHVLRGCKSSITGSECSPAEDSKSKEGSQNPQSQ
# Outline: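 Screening used GripTite ER-beta-UAS-bla cells held in 2% charcoal-stripped FBS medium. After overnight (16 hr) compound incubation at 37C, beta-lactamase activity was detected with a FRET substrate by fluorescence.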
# [20] = biological target: Estrogen receptor beta (Homo sapiens) (UniProt Q92731); assay: qHTS assay to identify small molecule antagonists of the estrogen receptor beta (ER-beta) signaling pathway (AID 1259378; active = well fitted inhibition curve with a large enough effect in the signal ratio in the repeat runs, not every such curve was filed as active; the % refers to the signal ratio)
# Outline: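 ER-beta-UAS-bla HEK293T cells in 2% charcoal-stripped FBS medium treated with compound plus 1nM final 17-beta-estradiol for 16 hr at 37C. Beta-lactamase reporter read by FRET substrate fluorescence after 2 hours at room temperature.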
SMILES,Potency [1],Potency [2],Potency [3],Potency [4],Potency [5],Potency [6],outcome [7],Potency [8],Potency [9],Potency [10],Potency [11],Potency [12],Potency [13],Potency [14],Potency [15],outcome [16],Potency [17],Potency [18],Potency [19],Potency [20]
Cc1ccco1,inactive,inactive,inactive,inactive,inactive,inactive,inactive,inactive,inactive,inactive,inactive,inactive,inactive,inactive,inactive,inactive,,,,
NC(=O)c1ccncc1,inactive,inactive,inactive,inactive,inactive,,inactive,inactive,,inactive,inactive,inactive,inactive,inactive,inactive,inactive,inactive,inactive,,
CCOc1cccc(-n2cc(C(=O)N3CCN(c4cc(C(=O)O)c5ccccc5c4)CC3)nc2-c2ccc(C)cc2)c1,inactive,inactive,inactive,14.7 µM (active),,,,,inactive,inactive,,,inactive,,,,inactive,,,
CCOc1ccccc1O[C@H](c1ccccc1)[C@H]1CNCCO1,inactive,inactive,inactive,inactive,inactive,inactive,inactive,inactive,inactive,,inactive,,inactive,inactive,inactive,,,inactive,,
CC1(C)S[C@@H]2[C@H](NC(=O)C(c3ccccc3)S(=O)(=O)O)C(=O)N2[C@H]1C(=O)O (stereo partly specified),inactive,inactive,inactive,inactive,inactive,inactive,inactive,inactive,inactive,,,inactive,inactive,inactive,inactive,,,inactive,,
O=C1c2ccccc2C(=O)c2c(O)c(O)cc(O)c21,inactive,inactive,,inactive,inactive,inactive,inactive,inactive,,inactive,inactive,,inactive,inactive,inactive,inactive,inactive,inactive,,
N#CCCN(CCO)CCO,inactive,inactive,inactive,inactive,inactive,inactive,inactive,inactive,inactive,inactive,inactive,inactive,inactive,inactive,,inactive,,,,
CCOC(C)=O,inactive,inactive,inactive,inactive,inactive,inactive,inactive,inactive,inactive,inactive,inactive,inactive,inactive,inactive,inactive,inactive,,inactive,,
Brc1cc2ccccc2c2ccccc12,inactive,inactive,,30.9 µM (active),inactive,inactive,,,,inactive,inactive,,inactive,inactive,inactive,inactive,,,,
Nc1nc2ccc([N+](=O)[O-])cc2s1,inactive,48.6 µM (active),,,,,inactive,,54.5 µM (active),,,,inactive,,inactive,inactive,,,,
COc1cc(N)c(Cl)cc1C(=O)NC1CCN(CCCOc2ccc(F)cc2)CC1OC (stereo unspecified),inactive,2.66 µM (active),,5.96 µM (active),inactive,inactive,inactive,,inactive,,inactive,inactive,inactive,inactive,inactive,,,29.8 µM (active),,
Oc1cccc(Nc2ccccc2)c1,inactive,inactive,,inactive,inactive,,inactive,inactive,,inactive,,,,inactive,inactive,inactive,,20.2 µM (active),,
O=C1c2ccccc2C(=O)N1CCc1noc(-c2ccc(CN3CCCCCC3)s2)n1,inactive,22.3 µM (active),,3.15 µM (active),,inactive,,,,inactive,inactive,inactive,inactive,inactive,,inactive,,,,
O=C=Nc1ccc(Cl)c(Cl)c1,inactive,inactive,,47.8 µM (active),,inactive,inactive,inactive,inactive,inactive,,23.9 µM (active),,inactive,inactive,,,,,
CC1CC(OC(=O)C(O)c2ccccc2)CC(C)(C)N1C (stereo unspecified),inactive,,inactive,inactive,inactive,,inactive,inactive,inactive,inactive,inactive,inactive,inactive,inactive,inactive,,,inactive,inactive,inactive
CN(C(=O)CN(CCO)CC(=O)N(C)C(C)(C)Cc1ccccc1)C(C)(C)Cc1ccccc1,inactive,,inactive,inactive,inactive,,,,inactive,inactive,inactive,inactive,inactive,inactive,inactive,inactive,,inactive,inactive,inactive
CCCCCCCC/C=C\CCCCCCCCO,inactive,,inactive,inactive,inactive,,inactive,inactive,inactive,inactive,inactive,inactive,inactive,inactive,inactive,inactive,,,inactive,inactive
CC(=O)Oc1ccc([N+](=O)[O-])cc1CCl,inactive,inactive,,inactive,inactive,inactive,inactive,inactive,48.6 µM (active),inactive,inactive,inactive,inactive,inactive,inactive,inactive,,inactive,,

# Reference: PubChem BioAssay (Tox21)
